# Laboratory results reported in PubChem BioAssay (EPA / NIEHS).
# Records with an inconclusive call do not appear. Activity calls are given as the source filed them. The calls were made as follows: active = hit-call score of the fitted dose curve at least 0.9, where 1 is the maximum; inconclusive = response in the unintended direction; inactive = score below 0.9.
# Read-out: Cytochrome P450 3A4 (Homo sapiens) (UniProt P08684)
# Test: CLD_CYP3A4_48hr: CellzDirect (CLD) Gene Expression Assay for xenobiotic metabolism (CYP3A4) at 48 hours (AID 2283698)
# Description: CLD_48hr is a cell-based, multiplexed-readout assay that uses hepatocyte, a human liver primary cell, with measurements taken at 48 hours after chemical dosing in a 96-well plate.CLD_CYP3A4_48hr is one of 16 assay component(s) measured or calculated from the CLD_48hr assay. It is designed to make measurements of mRNA induction, a form of inducible reporter, as detected with chemiluminescence signals by Quantitative Nuclease Protection Assay (qNPA) technology.Data from the assay component CLD_CYP3A4_48hr was analyzed at the endpoint, CLD_CYP3A4_48hr, in the positive analysis fitting direction relative to DMSO as the negative control and baseline of activity. Using a type of inducible reporter, gain-of-signal activity can be used to understand changes in the reporter gene as they relate to the gene CYP3A4. Furthermore, this assay endpoint can be referred to as a primary readout. To generalize the intended target to other relatable targets, this assay endpoint is annotated to the cyp intended target family, where subfamily is xenobiotic metabolism.
# Human hepatocyte cultures were treated daily for two consecutive days with fresh dosing solutions containing appropriate concentrations of the 320 ToxCast chemicals (chemical identities were blinded to CellzDirect and other ToxCast collaborators), vehicle control (0.2% DMSO), and positive control inducers as summarized in Table 1. Due to the large number of treatment groups and chemicals examined, the ToxCast chemicals were divided into two groups (spanning two independent cultures of hepatocytes from separate donor preparations (Hu778: ToxCast plates 1 and 2; Hu776: ToxCast plates 3 and 4). Each preparation of human hepatocyte cultures was treated with respective vehicle control, medium only control, set of six positive controls/reference chemicals for the five hepatic receptor pathways, and a subset of eight of the ToxCast chemicals (indoxacarb, pyrithiobac-sodium, norflurazon, cyhalofop-butyl, methomyl, thiram, acetochlor, and propiconazole). These replicate data, coupled with internal replicates designed within the blinded ToxCast chemical library, provided additional data to evaluate interindividual differences between hepatocyte preparations and their potential impact on chemical profiles.Cell morphology and integrity were evaluated using phase-contrast microscopy as an indicator of hepatocyte cell health (Tyson & Green, 1987). Cultures for each treatment group (i.e., media, vehicle [0.2% DMSO], positive control inducers [multiple concentrations], and the ToxCast chemicals [multiple concentrations]) were observed and cell morphology was assessed relative to vehicle control cultures at each harvest time point (0, 6, 24, or 48 h). […] Images were evaluated at the conclusion of the study to assess changes in cell integrity and account for the effects of chemical exposure on uncharacteristic changes in concentration-dependent gene expression profiles. The results from these determinations of apparent cytotoxicity were annotated (yes/no) alongside the corresponding qNPA data for reference.At the conclusion of each treatment period, hepatocyte cultures (96-well) were washed with 1 volume of HBSS, lysed by addition of 25 ul ArrayPlate lysis buffer (HTG, Tucson, AZ), and 70 ul/well of Denaturation Oil, denatured by incubation at 95C for 10 min, and frozen at approximately -70C until analysis by nuclease protection assay (qNPA) (Roberts et al., 2007). For qNPA analysis, cell lysates were thawed at 50C for approximately 30 min, qNPA probes were added, and samples were incubated at 95C for 10 min to begin the detection process by denaturing the target RNA, dissociating the duplexes and secondary structure hybridization. At the conclusion of the hybridization period, S1 nuclease reagent was added to each sample to digest all nonprotected nucleotides at 50C for 60-90 min. […]
# Sequence of Cytochrome P450 3A4 (Homo sapiens) (P08684 whole entry, looked up): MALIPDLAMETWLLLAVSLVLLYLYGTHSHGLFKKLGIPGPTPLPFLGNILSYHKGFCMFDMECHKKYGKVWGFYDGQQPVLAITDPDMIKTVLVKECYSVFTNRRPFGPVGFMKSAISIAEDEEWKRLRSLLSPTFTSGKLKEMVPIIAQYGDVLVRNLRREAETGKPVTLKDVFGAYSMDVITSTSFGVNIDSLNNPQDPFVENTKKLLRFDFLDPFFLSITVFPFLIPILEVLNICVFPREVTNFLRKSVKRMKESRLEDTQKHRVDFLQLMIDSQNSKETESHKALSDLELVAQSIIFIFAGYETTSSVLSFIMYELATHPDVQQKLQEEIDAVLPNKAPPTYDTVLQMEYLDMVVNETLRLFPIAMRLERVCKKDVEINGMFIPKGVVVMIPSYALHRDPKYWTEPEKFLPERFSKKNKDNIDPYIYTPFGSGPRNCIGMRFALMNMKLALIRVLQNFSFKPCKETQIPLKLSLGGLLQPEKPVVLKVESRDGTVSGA
SMILES,outcome,AC50
CNC(=O)ON=C(C)SC,inactive,
CCC(=O)Nc1ccc(Cl)c(Cl)c1,inactive,
CCCCN(CC)c1c([N+](=O)[O-])cc(C(F)(F)F)cc1[N+](=O)[O-],,6.48 µM (active)
CC(C)=CC1C(C(=O)OCN2C(=O)C3=C(CCCC3)C2=O)C1(C)C (stereo not given),,0.152 µM (active)
CNc1cnn(-c2cccc(C(F)(F)F)c2)c(=O)c1Cl,,13.6 µM (active)
COP(=O)(OC)SCn1c(=O)oc2cc(Cl)cnc21,inactive,
CCC(CC)Nc1c([N+](=O)[O-])cc(C)c(C)c1[N+](=O)[O-],,20 µM (active)
CCOC(=O)COc1cc(-c2nn(C)c(OC(F)F)c2Cl)c(F)cc1Cl,,4.37 µM (active)
COc1cccc(C(=O)NN(C(=O)c2cc(C)cc(C)c2)C(C)(C)C)c1C,,1.42 µM (active)
Cc1cc(C2CC2)nc(Nc2ccccc2)n1,inactive,
CC[C@H](C)[C@H]1O[C@]2(C=C[C@@H]1C)C[C@@H]1C[C@@H](C/C=C(\C)[C@@H](O[C@H]3C[C@H](OC)[C@@H](O[C@H]4C[C@H](OC)[C@@H](NC)[C@H](C)O4)[C@H](C)O3)[C@@H](C)/C=C/C=C3\CO[C@@H]4[C@H](O)C(C)=C[C@@H](C(=O)O1)[C@]34O)O2,inactive,
C#CC(C)(C)NC(=O)c1cc(Cl)cc(Cl)c1,inactive,
CCc1cccc(CC)c1N(COC)C(=O)CCl,inactive,
CN(C)C(=O)Nc1cccc(C(F)(F)F)c1,,20 µM (active)
CCCOCC(=Nc1ccc(Cl)cc1C(F)(F)F)n1ccnc1,,1.89 µM (active)
C#CCC1=C(C)C(OC(=O)C2C(C=C(C)C)C2(C)C)CC1=O (stereo not given),,14.1 µM (active)
C[Si](Cn1cncn1)(c1ccc(F)cc1)c1ccc(F)cc1,,0.536 µM (active)
N#CSCSC#N,inactive,
CCOP(=S)(OCC)Oc1ccc([N+](=O)[O-])cc1,,2.92 µM (active)
CN(C)[C@@H]1C(=O)C(C(N)=O)=C(O)[C@@]2(O)C(=O)C3=C(O)c4c(O)cccc4[C@@](C)(O)[C@H]3[C@H](O)[C@@H]12,inactive,

SMILES,outcome,AC50
COc1ccc(C(=CC(=O)N2CCOCC2)c2ccc(Cl)cc2)cc1OC,,1.9 µM (active)
CC(C)N(C(=O)SCC(Cl)=C(Cl)Cl)C(C)C,,3.07 µM (active)
CCNc1nc(Cl)nc(NC(C)(C)C#N)n1,,20 µM (active)
CC(C1CC1)C(O)(Cn1cncn1)c1ccc(Cl)cc1 (stereo not given),,20 µM (active)
COc1cc(OC)nc(Sc2cccc(Cl)c2C(=O)O)n1,,35.2 µM (active)
CC(=NC#N)N(C)Cc1ccc(Cl)nc1,inactive,
CCCSP(=O)(OCC)Oc1ccc(Br)cc1Cl (stereo not given),,7.57 µM (active)
CSc1nc(NC(C)C)nc(NC(C)C)n1,,3.24 µM (active)
Cc1nn(-c2cc(NS(C)(=O)=O)c(Cl)cc2Cl)c(=O)n1C(F)F,,2.46 µM (active)
CCc1cnc(C2=NC(C)(C(C)C)C(=O)N2)c(C(=O)O)c1 (stereo not given),inactive,
CC1=NNC(=O)N(/N=C/c2cccnc2)C1,inactive,
CCc1cccc(C)c1N(C(=O)CCl)C(C)COC (stereo not given),,3.97 µM (active)
CON=C(C(=O)OC)c1ccccc1CON=C(C)c1cccc(C(F)(F)F)c1,,13.1 µM (active)
CCOP(=O)(SC(C)CC)N1CCSC1=O (stereo not given),,5.18 µM (active)
CCOC(=O)CC(SP(=O)(OC)OC)C(=O)OCC (stereo not given),,20 µM (active)
CN1COCN(Cc2cnc(Cl)s2)C1=N[N+](=O)[O-],inactive,
CCOP(=S)(Oc1cnc(C(C)(C)C)nc1)OC(C)C (stereo not given),,0.383 µM (active)
CCCOc1nn(C(=O)NS(=O)(=O)c2ccccc2C(=O)OC)c(=O)n1C,,36.4 µM (active)
CCOP(=S)(OCC)OC(Cl)C(Cl)(Cl)Cl (stereo not given),,9.51 µM (active)
Cc1ccn2nc(S(=O)(=O)Nc3c(F)cccc3F)nc2n1,,3.97 µM (active)
